The source of these data is PubChem BioAssay (NCI).

Test systems include NCI-H23 lung; NCI-H226 lung; NCI-H322M lung; HOP-62 NSCLC; NCI-H460 lung; HOP-92 NSCLC; NCI-H522 lung; A549/ATCC NSCLC; 786-0 renal; COLO 205 colon; DU-145 prostate; K-562 leukemia; MALME-3M melanoma; MDA-MB-231 breast; RXF 393 renal; SF-268 CNS; SF-295 CNS; SF-539 CNS; UACC-257 melanoma; M14 melanoma.
What all share (experiment): NCI-60 one-dose screen, 48 h (100 = growth as untreated, 0 = no growth, -100 = all killed)
Common to all, as to details: 10 µM unless noted

This is part of a sample that, as a whole, favours compounds with a hit. Of some 83,000 tested, about 20% had one in any assay.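 Method: cells in 96-well plates; compound added at one concentration; 48 h incubation; percent growth measured; values under 10 scored active.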 Values without a mark were called inactive. Calls of active or inactive are those of the source.

With `Cc1cc(Nc2cc(N3CCN(C)CC3)nc(/C=C/c3ccccc3)n2)n[nH]1`, the growth in the test with NCI-H23 lung is 22.3%; in the test on NCI-H226 lung, 17.7%; with NCI-H322M lung, 29.5%; with HOP-62 NSCLC it was -19.7% (active); with NCI-H460 lung, 5.31% (active); with HOP-92 NSCLC, -60.5% (active). Besides, the growth in the test with NCI-H522 lung was -12.4% (active); with A549/ATCC NSCLC, -25% (active); in the test with 786-0 renal, -94.3% (active); in the test with COLO 205 colon, -63.2% (active); in the test on DU-145 prostate, 26.9%; with K-562 leukemia, -18.8% (active). In addition, the growth in the test on MALME-3M melanoma was -60.6% (active); in the test with MDA-MB-231 breast it was 9.8% (active); in the test on RXF 393 renal, -86.6% (active); in the test with SF-268 CNS, -26.1% (active); with SF-295 CNS it was -17% (active); in the test on SF-539 CNS, -79.1% (active). Further, the growth in the test with UACC-257 melanoma is -73.4% (active); with M14 melanoma, -76.6% (active).
With `CNC(=O)c1cc(Oc2ccc3nc(NC(=O)Nc4ccc(Cl)c(C(F)(F)F)c4)sc3c2)ccn1`, the growth is 16.5% in the test on NCI-H23 lung; 20.6% in the test with NCI-H226 lung; 23.7% in the test with NCI-H322M lung; -31.3% (active) with HOP-62 NSCLC; 3.45% (active) in the test with NCI-H460 lung; -27.6% (active) with HOP-92 NSCLC. Moreover, the growth in the test on NCI-H522 lung was 17.1%; in the test on A549/ATCC NSCLC, -25.1% (active); in the test on 786-0 renal, -64.4% (active); with COLO 205 colon, 23.8%; with DU-145 prostate, 19.2%; in the test with K-562 leukemia it was 47.2%. The growth in the test on MALME-3M melanoma was -21.1% (active); in the test on MDA-MB-231 breast it was 4.76% (active); with RXF 393 renal, -19.4% (active); with SF-268 CNS, 21.9%; with SF-295 CNS it was -10.9% (active); with SF-539 CNS, -2.86% (active). Besides, the growth with UACC-257 melanoma is 61.4%; with M14 melanoma it was -10.4% (active).
With `C/C(=C(/c1ccc(Cl)cc1)c1ccc(OCCN2CCCC2)cc1)c1ccccc1`, the growth in the test on NCI-H23 lung was 71.2%; in the test with NCI-H226 lung, 83.3%; in the test with NCI-H322M lung, 82.5%; in the test on HOP-62 NSCLC it was 90%; in the test with NCI-H460 lung it was 41.5%; in the test on HOP-92 NSCLC, 84.2%. Besides, the growth in the test with NCI-H522 lung was 58.9%; in the test on A549/ATCC NSCLC, 66.7%; in the test on 786-0 renal, 75.2%; in the test on COLO 205 colon, 24.3%; with DU-145 prostate it was 86.4%; with K-562 leukemia, 6.72% (active). In addition, the growth was 62.4% with MALME-3M melanoma; 61.3% in the test on MDA-MB-231 breast; 66.6% with RXF 393 renal; 87.9% in the test with SF-268 CNS; 77.5% in the test on SF-295 CNS; 58.8% with SF-539 CNS. Also, the figures for the growth with UACC-257 melanoma and with M14 melanoma were 44.7% and 28.3%, respectively.
In the case of `CC(=O)OC(C(=O)c1ccccc1)c1ccccc1` (stereo not given), the growth was 111% with NCI-H23 lung; 98.9% in the test with NCI-H226 lung; 99.8% in the test on NCI-H322M lung; 103% with HOP-62 NSCLC; 101% in the test with NCI-H460 lung; 58% with HOP-92 NSCLC. The growth is 90.6% in the test with NCI-H522 lung; 106% in the test on A549/ATCC NSCLC; 100% in the test with 786-0 renal; 107% in the test on COLO 205 colon; 111% in the test on DU-145 prostate; 96.5% in the test on K-562 leukemia. Moreover, the growth with MALME-3M melanoma was 95.8%; in the test on MDA-MB-231 breast, 107%; in the test on RXF 393 renal it was 103%; in the test with SF-268 CNS, 107%; in the test on SF-295 CNS, 108%; in the test on SF-539 CNS it was 114%. Also, the growth is 107% with UACC-257 melanoma and 104% with M14 melanoma.
In the case of `COc1ccc(C(=O)N2c3ccccc3Sc3ccccc32)c(F)c1`, the growth with NCI-H23 lung was 32.4%; with NCI-H226 lung, 46.1%; with NCI-H322M lung, 44.2%; with HOP-62 NSCLC, 37.1%; in the test on NCI-H460 lung, 12%; in the test on HOP-92 NSCLC, 42.3%. In addition, the growth in the test with NCI-H522 lung is 0.479% (active); in the test with A549/ATCC NSCLC it was 27.2%; in the test on 786-0 renal, 23.1%; in the test on COLO 205 colon it was 8.26% (active); in the test on DU-145 prostate, 5.05% (active); with K-562 leukemia, 12.7%. The growth was 46.6% with MALME-3M melanoma; 52.5% with MDA-MB-231 breast; -23.1% (active) in the test on RXF 393 renal; 53.1% with SF-268 CNS; 8.85% (active) in the test on SF-295 CNS; -15.8% (active) in the test on SF-539 CNS. Further, the results for the growth in the test on UACC-257 melanoma and in the test on M14 melanoma were 67.1% and 2.04% (active), respectively.
In the case of `COc1cc2cc(NCc3ccc(Cl)cc3)nc(C)c2cc1OC`, the growth was 23.7% in the test with NCI-H23 lung; 35.5% in the test on NCI-H226 lung; 44.6% with NCI-H322M lung; 56.5% in the test with HOP-62 NSCLC; 22.6% with NCI-H460 lung; 36.3% with HOP-92 NSCLC. Moreover, the growth was 45.7% in the test on NCI-H522 lung; 39.8% in the test with A549/ATCC NSCLC; 28.2% in the test with 786-0 renal; 26.5% in the test with COLO 205 colon; 49% in the test with DU-145 prostate; 9.09% (active) in the test on K-562 leukemia. In addition, the growth in the test with MALME-3M melanoma was 88.3%; in the test on MDA-MB-231 breast, 42.1%; in the test with RXF 393 renal it was 48.5%; in the test on SF-268 CNS it was 43.7%; in the test with SF-295 CNS it was 34.4%; in the test with SF-539 CNS it was -14.9% (active). The growth in the test with UACC-257 melanoma is 64.2%; in the test with M14 melanoma, 19.3%.
For `CN1[C@@H]2CC[C@H]1/C(=C\c1ccccc1)C1=C2[C@@H](c2ccccc2)C(C#N)=C(N)O1`, the growth was 78.6% in the test on NCI-H23 lung; 67.2% in the test with NCI-H226 lung; 94.8% in the test on NCI-H322M lung; 90.6% with HOP-62 NSCLC; 92.7% in the test with NCI-H460 lung; 78.7% in the test on HOP-92 NSCLC. Further, the growth in the test with NCI-H522 lung is 74%; with A549/ATCC NSCLC, 48.3%; in the test on 786-0 renal, 73.4%; in the test with COLO 205 colon, 80.4%; in the test on DU-145 prostate, 51.5%; in the test with K-562 leukemia it was 64.4%. Also, the growth in the test on MALME-3M melanoma is 88.8%; in the test with MDA-MB-231 breast it was 94.9%; in the test with RXF 393 renal, 63%; in the test with SF-268 CNS, 77%; in the test with SF-295 CNS it was 83.8%; with SF-539 CNS, 97.8%. The figures for the growth in the test on UACC-257 melanoma and in the test with M14 melanoma were 54.6% and 75.6%, respectively.
Regarding `Nc1ncnc2c1c(-c1cccc(OCc3ccccc3)c1)cn2C1CC(CN2CCC2)C1` (stereo not given), the growth in the test on NCI-H23 lung is 33.6%; in the test with NCI-H226 lung, 40.1%; in the test with NCI-H322M lung, 42.9%; in the test on HOP-62 NSCLC, -29.5% (active); in the test on NCI-H460 lung, 21.9%; in the test with HOP-92 NSCLC, -21% (active). Also, the growth was -23.6% (active) with NCI-H522 lung; 4.8% (active) in the test with A549/ATCC NSCLC; -70.4% (active) in the test on 786-0 renal; -66.7% (active) in the test on COLO 205 colon; 44.5% with DU-145 prostate; -45.7% (active) in the test on K-562 leukemia. Besides, the growth in the test with MALME-3M melanoma was -79.7% (active); in the test with MDA-MB-231 breast, 3.88% (active); in the test with RXF 393 renal, -16.4% (active); in the test on SF-268 CNS, 17.3%; in the test with SF-295 CNS, -47.3% (active); in the test with SF-539 CNS it was -84.4% (active). The results for the growth in the test with UACC-257 melanoma and with M14 melanoma were -79.4% (active) and -78.1% (active), respectively.
